# The campaign covered roughly 390,000 compounds. About 1,400 (0.36%) were called active. About 2% were inconclusive and are not listed. Only a selection was taken, and actives are over-represented in it overall. Values without a mark were called inactive. Calls come from the whole dose curve; as a rule, active = well fitted inhibition curve with a large enough effect; inconclusive = small, poorly fitted or top-dose-only effect; inactive = no such curve, though single readings can be large or run the other way.
# Target: Flap endonuclease 1 (Homo sapiens) (UniProt P39748)
# Sequence (P39748 whole entry, looked up): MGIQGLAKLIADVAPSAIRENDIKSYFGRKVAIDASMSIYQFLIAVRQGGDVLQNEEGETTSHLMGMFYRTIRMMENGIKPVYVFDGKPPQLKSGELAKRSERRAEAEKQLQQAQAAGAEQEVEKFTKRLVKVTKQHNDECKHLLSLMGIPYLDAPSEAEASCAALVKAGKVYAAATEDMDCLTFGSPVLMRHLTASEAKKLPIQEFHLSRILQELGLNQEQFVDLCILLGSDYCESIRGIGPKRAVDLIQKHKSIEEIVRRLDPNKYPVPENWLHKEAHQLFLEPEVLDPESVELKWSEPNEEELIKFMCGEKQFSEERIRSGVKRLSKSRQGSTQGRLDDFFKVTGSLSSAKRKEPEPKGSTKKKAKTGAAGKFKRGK
# Experiment: qHTS Assay for the Inhibitors of Human Flap endonuclease 1 (FEN1). Note: nearly all actives have a fitted effect of over 65% in size.
# Details: Recombinant FEN1 flap cleavage, fluorescence, 15 min; series mostly up to 114 µM; activity change, negative = inhibition: at the top concentration
# From the text: The major human flap endonuclease FEN1 is an efficient structure-specific enzyme that recognizes and cleaves a 5'-unannealed DNA flap. It belongs to the RAD2 family nucleases, which are involved in DNA metabolism and are highly conserved in prokaryotes and eukaryotes. FEN1 is a key enzyme in DNA replication, repair and maintenance of genomic stability. 5'-flap removal by FEN1 is critical for Okazaki fragment processing during lagging strand DNA synthesis, long-patch base excision repair (LP BER), and regulating or facilitating recombination events. […] Deletion of the yeast FEN1 gene, i.e. rad27, results in an increased frequency of short DNA (3-32 bp) repeats, micro- and mini-satellite formation, trinucleotide repeat expansion, spontaneous recombination events, and a severe growth defect in association with cell cycle arrest in late S/G2 phase. […] Cells from fen1-/- blastocysts show increased apoptotic cell death after ionizing radiation treatment, and chicken cells lacking the fen1 gene are hypersensitive to DNA alkylating agents, e.g. methylmethane sulfonate (MMS) and N-methyl-N'-nitro-N-nitrosoguanidine (MNNG), as well as hydrogen peroxide.
# NIH Chemical Genomics Center [NCGC]
# NIH Molecular Libraries Probe Centers Network [MLPCN]
# Assay Submitter (PI): David Wilson, National Institute of Aging
# Three uL of reagents (buffer in column 3 and 4 as negative control and 10 nM FEN1 in columns 1, 2, and 5-48) were dispensed into 1,536-well black solid-bottomed plate. Compounds (23 nL) were transferred via Kalypsys pin tool equipped with 1536-pin array (10 nL slotted pins, V&P Scientific, San Diego, CA). The plates were then incubated for 15 min at room temperature, and 1 uL substrate (50 nM final concentration) were added to start the reaction read twice at 0 min read and 15 min on ViewLux reader. Throughout the screen, reagent bottle and all liquid lines were chilled and made light-tight to minimize reagent degradation. All screening operations were performed on a fully integrated robotic system (Kalypsys, San Diego, CA) containing one RX-130 and two RX-90 anthropomorphic robotic arms (Staubli, Duncan, SC). Library plates were screened starting from the lowest and proceeding to the highest concentration, and a "double-dipping" step of the highest concentration was required to access higher concentrations of compounds. Vehicle-only plates, with DMSO being pin-transferred to the entire column 5-48 compound area, were inserted uniformly at the beginning and the end of each library in order to monitor for and record any shifts in the background, which can be affected by reagent dispensers or loss in enzyme activity overtime. Screening data was corrected, normalized, and concentration-effect relationships were derived by using publicly-available curve fitting algorithms developed in-house (http://ncgc.nih.gov/pub/openhts). A four parameter Hill equation was fitted to the concentration-response data by minimizing the residual error between the modeled and observed responses.
# % is set by controls: 0 for no effect and ±100 for the full control effect; potency is the fitted concentration of half-maximal effect.
SMILES,Potency,"activity change, negative = inhibition"
N#Cc1c(Cl)c(Cl)c(Cl)c(C#N)c1Cl,–,-1.6%
c1ccc2c(c1)[I+]c1ccccc1-2,50.1 µM (active),–
COC1C(O)C(C)OC(OC2CCC3(C=O)C(CCC4C3CCC3(C)C(C5=CC(=O)OC5)CCC43O)C2)C1O (stereo not given),–,0.394%
O=P1(Oc2ccccc2)CC(O)C(O)C(COCc2ccccc2)O1 (stereo not given),–,-2.48%
O=C(O)/C=C/c1ccc2c(c1)OCO2,–,39.2%
COc1ccc(CN2C(=O)NC(=O)/C(=C\c3ccc(OC)c(OC)c3OC)C2=O)cc1,–,-6.59%
Cc1cc(C)c2c(c1)NP(=S)(c1ccccc1)N2 (stereo not given),–,4.1%
CC1C(=O)OC2CCN3CC=C(COC(=O)C(C)(O)C1(C)O)C23 (stereo not given),–,18.1%
CCC(=O)OC(Cc1ccccc1)(c1ccccc1)C(C)CN(C)C (stereo not given),–,-8.26%
CC12CCC(O)CC1CCC1C2CCC2(C)C(C(=O)CC(O)C(F)(F)F)CCC12 (stereo not given),–,-6.23%
O=C(O)c1cc[c]([Sb](=[O])([OH])[OH])cc1[N+](=O)[O-],1.41 µM (active),–
CC(=O)OC1C2(CC3N4C(=O)C5(CO)SSC4(CC31O)C(=O)N5C)OC(C)C(C)(C)C2=O (stereo not given),–,0.834%
COc1ccc2c(c1)NP(=S)(c1ccccc1)N2 (stereo not given),–,-3.42%
COc1cccc(N2C(=O)NC(=O)/C(=C\c3ccc([N+](=O)[O-])s3)C2=O)c1,39.8 µM (active),–
C[C@]12CCC3C(CC[C@H]4[C@H](O)[C@H](O)CC[C@]34C)C1CCC2=O (stereo not given in full),–,-5.27%
O=C(c1ccccc1[N+](=O)[O-])N1CCC2(CC1)OCCO2,–,-1.26%
COc1cc([C@@H]2c3cc4c(cc3[C@H](OC(C)=O)[C@H]3COC(=O)[C@H]23)OCO4)cc(OC)c1OC,–,0.697%
CCOC(=O)CC(SP1(=S)OCC2(CCCCO2)C(C2CCCCO2)O1)C(=O)OCC (stereo not given),–,-27.9%
CO[C@H]1[C@@H](O)[C@@H](C)O[C@H](O[C@H]2[C@H](Oc3cccc4c(O)c5c(=O)oc6ccc(C)c7c(=O)oc(c34)c5c67)O[C@H](C)[C@H](O)[C@@H]2O)[C@@H]1O,10 µM (active),–
CCC(C)(O)C(=O)OC1C(=O)OC2CC3C(C)=CC(=O)C(O)C3(C)C3C4(O)OCC23C1C(C)C4O (stereo not given),–,2.84%

# Source: PubChem BioAssay AID588795 (National Center for Advancing Translational Sciences (NCATS), 2011)
